One assay concerns T1, DLK.
T1 construct: gene MAP3K12
Particulars: concentration: 1 μM, replicates: in singlicate; n = 1.
In the case of `CN1C(=O)C(Nc2cc(Cl)c(O)c(Cl)c2)=C(c2ccc(Cl)cc2)C1=O` [SB-404321], the “%Inh” value stood at 33%.
Still for that read-out and setting: the figure for `CCC(=O)c1c(-c2ccccc2)c2cc(Cl)ccc2c(=O)n1Cc1cc(C(=O)NC2CC2)n(C)n1` is 49%.
Still for that read-out and setting: the value for `COc1cccc(C2=C(Nc3cccc(C(=O)O)c3)C(=O)NC2=O)c1` [SB-390770] was 0%; that for `O=C(Nc1ccc2c(c1)OCO2)NC1CCN(c2ccnc(NCc3ccc(F)cc3)n2)CC1` [GSK1379859] was 22%.
The same measure, in the same setting: the value for `COc1cc2nccc(Nc3cccc(Oc4ccccc4)c3)c2cc1OC.Cl` [GW284543] was 24%.
`COc1cc(Nc2nccc(N3CCC(NC(=O)C(C)c4ccc(Cl)cc4)C3)n2)cc(OC)c1OC` (centres unmarked) [GSK1379757]: the “%Inh” value was 29%.
The same measure, in the same setting: the figure for `Cc1ccccc1COc1cc(-n2cnc3cc(Cl)ccc32)sc1C(N)=O` [GW813349] is 0%; for `CCC(=O)c1c(-c2ccccc2)c2cc(Cl)ccc2c(=O)n1Cc1cc(S(C)(=O)=O)n(CCC(C)(C)O)n1` it is 0%.
The same measure, in the same setting: the value for `Cc1nn2c(=O)cc(N3CCOCC3)nc2n1Cc1cccc(Cl)c1Cl` [GSK2342769] was 12%.
The same measure, in the same setting: the value for `COc1ccc(Nc2nccc(N3CCC(NS(=O)(=O)c4ccc(NC(C)=O)cc4)C3)n2)cc1` (centres unmarked) [GSK1379729] was 23%; that for `Cc1cccc(-c2nc(Nc3ccc4c(cnn4C)c3)c3ccccc3n2)n1` [GW876731] was 0%; that for `C[C@@H]1CC[C@H](C(=O)NC2CCCCC2)CN1c1cc(-c2ccc3c(N)n[nH]c3c2)nc(N)n1` [GSK2291363] was 31%.
With `COc1cc2ncn(-c3cc(OCc4ccncc4Br)c(C(N)=O)s3)c2cc1OC` [GW854278], the “%Inh” value is 12%.
Still for that read-out and setting: the value for `Cc1ccc(-c2ccc3c(ccc4sc5c(c43)NC[C@@H](C)N=C5N(C)C)n2)cn1` was 0%; that for `COc1ccc(-c2coc3ccc(-c4nnc(SCc5cccc(C#N)c5)o4)cc23)cc1` was 1%; that for `Cc1cc(Nc2nc(-c3cccc(C)n3)nc3ccccc23)ccn1` [GW872411] was 0%.
Take `Cl.NS(=O)(=O)c1cccc(Nc2cc(-c3ccc(F)cc3)n[nH]2)c1` [GW824645]: the “%Inh” value was 0%.
On the same count and under the same terms, the figure for `CC(C)(C)c1ccc(C(=O)Nc2cn3cc(-c4ccccc4)ccc3n2)cc1` is 0%.
Still for that read-out and setting: the value for `CCn1c(-c2ccoc2)nc2cnccc21` [SB-733887] was 7%.
With `Nc1n[nH]c2nnc(-c3ccccc3)c(-c3ccccc3)c12` [GW554060], the “%Inh” value is on record as 25%.
Still for that read-out and setting: the value for `CN(C)c1cc(-c2ccc3c(N)n[nH]c3c2)nc(N)n1` [GSK2219329] was 7%; that for `Nc1ncnc2c1ncn2-c1cccc(F)c1` [SKF-97560] was 19%; that for `Nc1nc(-c2ccccc2F)c(-c2ccnc3ccccc23)s1` [GW560459] was 36%.
Still for that read-out and setting: the figure for `CCn1c(-c2nonc2N)nc2ccccc21` [SB-693162/GW549034] is 0%; for `Cc1ccc(Oc2ccc(Nc3ncnc4cc[nH]c34)cc2C)cn1` it is 22%.
The same measure, in the same setting: the figure for `Cc1nnc(-c2ccc(C)c(-c3ccc(C(=O)O)cc3)c2)o1` [GW608005] is 21%; for `CCS(=O)c1ccc(-c2coc3ccc(-c4nnc(C)o4)cc23)cc1` (centres unmarked) it is 30%.
`COC(=O)c1c(-c2ccccc2)c2cc(C)ccc2c(=O)n1Cc1ccccc1`: the “%Inh” value turned out to be 0%.
On the same count and under the same terms, the figure for `Nc1nccc2scc(-c3ccc4c(c3)CCN4C(=O)Cc3ccccc3)c12` [GSK2576924] is 7%.
The same measure, in the same setting: the figure for `OCCCNc1nccc(-c2c(-c3cccc(C(F)(F)F)c3)nn3cc(C(F)(F)F)ccc23)n1` [GW630813] is 37%.
On the same count and under the same terms, the value for `O=c1cc(N2CCOCC2)nc2n(Cc3ccc(F)c(Cl)c3)ccn12` [GSK2297099] was 6%; that for `Cc1nnc(-c2ccc3ncn(-c4ccc(S(C)=O)cc4)c3c2)o1` (centres unmarked) was 0%; that for `COC(=O)c1c(-c2ccccc2)c2cc(Br)ccc2c(=O)n1Cc1ccc(NC(=O)CCC(=O)O)cc1` was 0%.
On to `COc1cc(OC)cc(-c2cc3cnc(N)nc3nc2NC(=O)NC(C)(C)C)c1`, for which the “%Inh” value is reported as 4%.
Turning to `Nc1ncnc2c1ncn2-c1ccc(Cl)cc1` [AH2635], the “%Inh” value was 27%.
For `Cl.c1ccc(Cn2cnc3cc(Nc4ncnc5ccccc45)ccc32)cc1` [GW272142], the “%Inh” value is 6%.
Same read-out and setting: the value for `CCC(=O)c1c(-c2ccccc2)c2cc(Cl)ccc2c(=O)n1Cc1ccc(C(=O)O)cc1` was 0%.

The test system of a further assay is T2, DMPK2.
T2 construct: gene CDC42BPG
Particulars: concentration: 1 μM, replicates: in singlicate; n = 1.
On to `CN1C(=O)C(Nc2cc(Cl)c(O)c(Cl)c2)=C(c2ccc(Cl)cc2)C1=O` [SB-404321], for which the “%Inh” value turned out to be 0%.
The same measure, in the same setting: the value for `CCC(=O)c1c(-c2ccccc2)c2cc(Cl)ccc2c(=O)n1Cc1cc(C(=O)NC2CC2)n(C)n1` was 0%; that for `COc1cccc(C2=C(Nc3cccc(C(=O)O)c3)C(=O)NC2=O)c1` [SB-390770] was 4%.
Still for that read-out and setting: the figure for `O=C(Nc1ccc2c(c1)OCO2)NC1CCN(c2ccnc(NCc3ccc(F)cc3)n2)CC1` [GSK1379859] is 16%.
Same read-out and setting: the value for `COc1cc2nccc(Nc3cccc(Oc4ccccc4)c3)c2cc1OC.Cl` [GW284543] was 0%; that for `COc1cc(Nc2nccc(N3CCC(NC(=O)C(C)c4ccc(Cl)cc4)C3)n2)cc(OC)c1OC` (centres unmarked) [GSK1379757] was 8%.
With `Cc1ccccc1COc1cc(-n2cnc3cc(Cl)ccc32)sc1C(N)=O` [GW813349], the “%Inh” value worked out at 2%.
With `CCC(=O)c1c(-c2ccccc2)c2cc(Cl)ccc2c(=O)n1Cc1cc(S(C)(=O)=O)n(CCC(C)(C)O)n1`, the “%Inh” value worked out at 17%.
Same read-out and setting: the figure for `Cc1nn2c(=O)cc(N3CCOCC3)nc2n1Cc1cccc(Cl)c1Cl` [GSK2342769] is 0%; for `COc1ccc(Nc2nccc(N3CCC(NS(=O)(=O)c4ccc(NC(C)=O)cc4)C3)n2)cc1` (centres unmarked) [GSK1379729] it is 8%.
Still for that read-out and setting: the figure for `Cc1cccc(-c2nc(Nc3ccc4c(cnn4C)c3)c3ccccc3n2)n1` [GW876731] is 22%; for `C[C@@H]1CC[C@H](C(=O)NC2CCCCC2)CN1c1cc(-c2ccc3c(N)n[nH]c3c2)nc(N)n1` [GSK2291363] it is 23%.
Still for that read-out and setting: the figure for `COc1cc2ncn(-c3cc(OCc4ccncc4Br)c(C(N)=O)s3)c2cc1OC` [GW854278] is 0%.
For `Cc1ccc(-c2ccc3c(ccc4sc5c(c43)NC[C@@H](C)N=C5N(C)C)n2)cn1`, the “%Inh” value was 0%.
On to `COc1ccc(-c2coc3ccc(-c4nnc(SCc5cccc(C#N)c5)o4)cc23)cc1`, for which the “%Inh” value was determined as 0%.
The same measure, in the same setting: the figure for `Cc1cc(Nc2nc(-c3cccc(C)n3)nc3ccccc23)ccn1` [GW872411] is 2%; for `Cl.NS(=O)(=O)c1cccc(Nc2cc(-c3ccc(F)cc3)n[nH]2)c1` [GW824645] it is 0%.
Same read-out and setting: the value for `CC(C)(C)c1ccc(C(=O)Nc2cn3cc(-c4ccccc4)ccc3n2)cc1` was 0%; that for `CCn1c(-c2ccoc2)nc2cnccc21` [SB-733887] was 0%.
The same measure, in the same setting: the value for `Nc1n[nH]c2nnc(-c3ccccc3)c(-c3ccccc3)c12` [GW554060] was 0%; that for `CN(C)c1cc(-c2ccc3c(N)n[nH]c3c2)nc(N)n1` [GSK2219329] was 5%.
Take `Nc1ncnc2c1ncn2-c1cccc(F)c1` [SKF-97560]: the “%Inh” value was determined as 14%.
The same measure, in the same setting: the value for `Nc1nc(-c2ccccc2F)c(-c2ccnc3ccccc23)s1` [GW560459] was 3%; that for `CCn1c(-c2nonc2N)nc2ccccc21` [SB-693162/GW549034] was 0%.
On the same count and under the same terms, the figure for `Cc1ccc(Oc2ccc(Nc3ncnc4cc[nH]c34)cc2C)cn1` is 0%; for `Cc1nnc(-c2ccc(C)c(-c3ccc(C(=O)O)cc3)c2)o1` [GW608005] it is 0%; for `CCS(=O)c1ccc(-c2coc3ccc(-c4nnc(C)o4)cc23)cc1` (centres unmarked) it is 0%.
Turning to `COC(=O)c1c(-c2ccccc2)c2cc(C)ccc2c(=O)n1Cc1ccccc1`, the “%Inh” value turned out to be 0%.
On the same count and under the same terms, the value for `Nc1nccc2scc(-c3ccc4c(c3)CCN4C(=O)Cc3ccccc3)c12` [GSK2576924] was 22%; that for `OCCCNc1nccc(-c2c(-c3cccc(C(F)(F)F)c3)nn3cc(C(F)(F)F)ccc23)n1` [GW630813] was 39%; that for `O=c1cc(N2CCOCC2)nc2n(Cc3ccc(F)c(Cl)c3)ccn12` [GSK2297099] was 0%.
Still for that read-out and setting: the figure for `Cc1nnc(-c2ccc3ncn(-c4ccc(S(C)=O)cc4)c3c2)o1` (centres unmarked) is 0%.
Turning to `COC(=O)c1c(-c2ccccc2)c2cc(Br)ccc2c(=O)n1Cc1ccc(NC(=O)CCC(=O)O)cc1`, the “%Inh” value is given as 0%.
Still for that read-out and setting: the figure for `COc1cc(OC)cc(-c2cc3cnc(N)nc3nc2NC(=O)NC(C)(C)C)c1` is 0%.
The same measure, in the same setting: the figure for `Nc1ncnc2c1ncn2-c1ccc(Cl)cc1` [AH2635] is 12%; for `Cl.c1ccc(Cn2cnc3cc(Nc4ncnc5ccccc45)ccc32)cc1` [GW272142] it is 11%.
On the same count and under the same terms, the value for `CCC(=O)c1c(-c2ccccc2)c2cc(Cl)ccc2c(=O)n1Cc1ccc(C(=O)O)cc1` was 0%.

Values taken from paper PMC5540273 (PLoS ONE, 2017).
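Further: KINOMEscan kinase panel screen.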
